Measurements as given in PubChem BioAssay (NCATS).
Several values for one entry are separate records, joined by “and”; a condition that tells them apart may be missing. Equal values may be shown once. Records with an inconclusive call do not appear. Some compounds were tested as several samples or in several runs, with calls that do not always agree. Activity calls are given as the source filed them. Unless noted, calls come from the whole dose curve; as a rule, active = well fitted curve in the direction sought with a large enough effect; inconclusive = small, poorly fitted or top-dose-only effect, or another doubt; inactive = no such curve, though single readings can be large; an effect the other way counts as inactive or inconclusive.

Experiments:
[1] = qHTS assay for small molecule disruptors of the mitochondrial membrane potential - 5 hr assay (AID 651755; calls by dose curve; note: nearly all actives have a fitted effect of over 40% in size; note: potency is the fitted concentration of half-maximal effect)
Procedure, shortened: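 Seed HepG2 overnight, add compound, incubate 5 hr at 37C and 5% CO2, stain 30 min with Mito-MPS, then measure monomer (490/535 nm) and aggregate (540/590 nm) fluorescence.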

[2] = biological target: Peroxisome proliferator-activated receptor alpha (Homo sapiens) (UniProt Q07869); assay: qHTS assay for small molecule agonists of the peroxisome proliferator-activated receptor alpha (PPARalpha) signaling pathway (AID 651778); details: PathHunter PPARalpha complementation, chemiluminescence, 6 h; max response: stronger effect = higher value; note: potency is the fitted concentration of half-maximal effect; for max response: % of control where 0% means no effect
Procedure, shortened: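 Cells plated at 2,000/well and held overnight at 37 C, 5% CO2, then compound added by pin tool for 6 hr; after PathHunter detection reagent and 60 min at room temperature, chemiluminescence from enzyme complementation was read.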

[3] = biological target: Nuclear receptor ROR-gamma (Homo sapiens) (UniProt P51449); assay: qHTS assay for small molecule antagonists of the retinoid-related orphan receptor gamma (ROR-gamma) signaling pathway (AID 651802); note: nearly all actives have a fitted effect of over 60% in size; note: potency is the fitted concentration of half-maximal effect
Procedure, shortened: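 Doxycycline-induced reporter activity in engineered CHO cells (TET-inducible ROR, RORE-LUC) was measured by luminescence after 16hr compound exposure at 37C.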

[4] = qHTS assay for small molecule antagonists of the retinoid-related orphan receptor gamma (ROR-gamma) signaling pathway - cell viability counter screen (AID 720652; active = well fitted curve in the direction sought with a large enough effect in the repeat runs; an effect the other way counts as inactive or inconclusive;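 note: compound exposure lasted 16 hr before ATP read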; note: potency is the fitted concentration of half-maximal effect)
Procedure, shortened: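 ATP-based viability readout in the ROR-gamma reporter CHO cells after 16 hr compound exposure under doxycycline induction.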

[5] = qHTS Assay for Identifying Gametocytocidal Compounds (AID 743244); note: potency is the fitted concentration of half-maximal effect;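 for max response: % is set by controls: 0 for no effect and ±100 for the full control effect; actives lower the fluorescent signal which means gametocytes are killed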; details: P. falciparum 3D7 stage III-V gametocytes, alamarBlue, 72 h; max response: stronger effect = lower value
Procedure, shortened: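 In this qHTS viability screen, late-stage 3D7 gametocytes are incubated with compound for 72 h, then with alamarBlue for 24 h; reduced resorufin fluorescence marks killing.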

[6] = qHTS assay for cell viability of the p53RE-bla HCT-116 cell line (AID 743292); note: % is set by controls: 0 for no effect and ±100 for the full control effect; nearly all actives have a fitted effect of over 55% in size
Procedure, shortened: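 CellSensor p53RE-bla HCT-116 cells (4,000/well) pre-incubated 5 h at 37 C, then exposed to compounds in DMSO for 16 h at 37 C. Viability read as ATP content by CellTiter-Glo luminescence after 30 min at room temperature.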

[7] = biological target: Tyrosine-protein kinase Yes (Homo sapiens) (UniProt P07947); assay: qHTS for small molecule inhibitors of Yes1 kinase: Primary Screen (AID 686947);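 note: plate controls were DMSO with enzyme for no effect and no-enzyme DMSO wells for full effect; nearly all actives have a fitted effect of over 60% in size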
Procedure, shortened: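 In this qHTS format, inhibition is expressed relative to DMSO controls with enzyme (maximum) and without enzyme (minimum). The 60 min room-temperature reaction uses 0.1 mM ATP, with ADP detected by luminescence.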

[8] = qHTS for small molecule inhibitors of Yes1 kinase: Counter Assay (AID 686950);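 note: no kinase present so only ADP-Glo detection of a fixed ADP amount is tested; luminescence from ADP-Glo reporting ADP in a fixed ATP and ADP mixture; 0% = DMSO wells with ATP plus ADP and -100% = ATP-only wells without ADP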
Procedure, shortened: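 Measuring interference with ADP-Glo, the assay ran 60 min at room temperature on an ATP/ADP mix lacking enzyme. Values were normalized to ATP-plus-ADP (maximum) and ATP-only (minimum) DMSO controls.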

[9] = qHTS for compounds that reverse cellular toxicity of Amyloid beta (A-beta) peptide in yeast: LOPAC Validation Assay (AID 720559);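 note: plate controls were DMSO for no effect and equimolar ferric chloride plus clioquinol rescue for full effect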
Procedure, shortened: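 Yeast cells expressing toxic A-beta were combined with pinned compounds in growth medium and incubated 48 hr at 30 C. Growth was read as absorbance at 600 nm and normalized to DMSO and to an equimolar FeCl3/clioquinol positive control.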

[10] = qHTS for Activators of Parkin Expression: LOPAC Validation Assay (FLuc Reporter) (AID 720573;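 note: 0% = DMSO and 100% = positive control compounds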)
Procedure, shortened: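 Neuronal cell line stably carrying FLuc/NLuc coincidence reporter under Parkin promoter; cells plated 24 h, then compounds added in 7-point dose response for 24 h at 37 C. FLuc luminescence read; normalized to DMSO and positive control (100%).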

[11] = biological target: T1, Hexokinase-4 (Homo sapiens) + Glucokinase regulatory protein (Homo sapiens) (UniProt P35557+Q14397); assay: qHTS assay for inhibitors of recombinant human GCK-GKRP interaction: Diaphorase-coupled assay (AID 743205)
Procedure, shortened: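 GST-GCK (10 nM) with FLAG-GKRP (10 nM), 5 mM glucose and 0.4 mM ATP in pH 7.6 Hepes; compounds preincubated 20 min with substrate. G6PDH/diaphorase coupling converts resazurin to resorufin, read kinetically (ex 525/em 590 nm) for 30 min.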

[12] = biological target: T1, Hexokinase-4 (Homo sapiens) + Glucokinase regulatory protein (Homo sapiens); assay: qHTS assay for inhibitors of recombinant human GCK-GKRP interaction: ADP-Glo assay (AID 743206);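 note: plate controls were DMSO plus enzyme for no effect and no enzyme for full effect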
Procedure, shortened: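 Pin-transferred compounds meet a 15 nM GST-GCK/15 nM FLAG-GKRP/2 uM S6P mix (dispense concentrations). ATP is then added to 0.4 mM final with 5 mM glucose, and the reaction runs 60 min at room temperature. ADP is quantified luminescently.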

[13] = qHTS profiling for inhibitors of Plasmodium falciparum (3D7) proliferation (AID 743322; call rule not given here;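 note: infected erythrocytes exposed to compound for 72 h before lysis; 100% = DMSO vehicle wells and 0% = 0.29 µM artemisinin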); details: P. falciparum 3D7 proliferation; at 28.7 µM (top of the series) unless noted
Procedure, shortened: (§1)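 Parasite DNA was quantified by SYBR Green I fluorescence (ex 485, em 535 nm) after overnight lysis in saponin/Triton buffer at room temperature. Cultures at 0.3% parasitemia and 2.5% hematocrit were first exposed to compound for 72 h at 37 C; signals were normalised to artemisinin (0.29 uM) and vehicle wells.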

[14] = qHTS profiling for inhibitors of Plasmodium falciparum (DD2) proliferation (AID 743323; call rule not given here); details: lower = more inhibition; at 28.7 µM (top of the series) unless noted
Procedure, shortened: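 P. falciparum Dd2-infected erythrocytes (0.3% parasitemia, 2.5% hematocrit) exposed 72 h at 37 C, 5% CO2. Lysis with SYBR Green, overnight at room temperature, fluorescence 485/535 nm; normalized to 0.29 uM artemisinin and DMSO.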

[15] = qHTS profiling for inhibitors of Plasmodium falciparum (HB3) proliferation (AID 743324); details: Plasmodium falciparum HB3 blood-stage proliferation; at 28.7 µM (top of the series) unless noted;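 note: 100% = DMSO vehicle wells and 0% = artemisinin-treated control wells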
Procedure, shortened: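 SYBR Green fluorescence (485 ex/535 em) of lysed cultures, incubated overnight at room temperature in the dark, quantifies parasite DNA. Infected erythrocytes at 0.3% parasitemia and 2.5% hematocrit were exposed 72 h; values normalized to DMSO and 0.29 uM artemisinin controls.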

[16] = qHTS profiling of the MIPE4 collection as inhibitors of Plasmodium falciparum (3D7) proliferation (AID 743344; call rule not given here;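 note: scaled between DMSO vehicle wells and 0.29 µM artemisinin as full inhibition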); details: P. falciparum 3D7 in erythrocytes, SYBR Green DNA fluorescence, 72 h; at 28.5 µM (top of the series) unless noted
Procedure, shortened: as §1

[17] = biological target: Tumor necrosis factor (Homo sapiens) (UniProt P01375); assay: qHTS assay to identify small molecules that stimulate Tumor Necrosis Factor-alpha (TNF-alpha) secretion (AID 651757; active = well fitted curve in the direction sought with a large enough effect in the signal ratio; the % refers to the signal ratio; note: 0% is about no effect)
Procedure, shortened: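 Using 3000 THP-1 cells per well, compounds and controls were applied for 17 hrs at 37 C. Detection followed with two labeled anti-TNF-alpha antibodies (cryptate donor, XL665 acceptor) for 3 hr at room temperature, measured by TR-FRET.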

[18] = qHTS assay for small molecule agonists of the antioxidant response element (ARE) signaling pathway measured by Nrf2-dependant transcriptional activity (AID 720636; active = well fitted curve in the direction sought with a large enough effect in the repeat runs; an effect the other way counts as inactive or inconclusive; note: potency is the fitted concentration of half-maximal effect)
Procedure, shortened: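 ARE-luc HepG2 cells carrying an Nrf2-responsive luciferase reporter, in medium with 1% dialyzed FBS, exposed to compound for 16 hr at 37 C, 5% CO2. Luminescence read 30 min after ONE-Glo addition.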

[19] = qHTS assay for small molecule agonists of the antioxidant response element (ARE) signaling pathway measured by Nrf2-dependant transcriptional activity - cell viability counter screen (AID 720653; active = well fitted curve in the direction sought with a large enough effect in the repeat runs; an effect the other way counts as inactive or inconclusive; note: % is set by controls: 0 for no effect and ±100 for the full control effect); details: ARE-bla HepG2 viability, CellTiter-Glo ATP luminescence, 16 h; stronger effect = lower value
Procedure, shortened: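 ARE-bla HepG2 cells (2,000/well) rested 5 hrs at 37C/5% CO2, then exposed to compounds in DMSO for 16 hrs. Viability was read in the same wells as intracellular ATP by luminescence, 30 min at room temperature after reagent addition.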

[20] = qHTS assay for cell viability of HEK293 cells (AID 743288); details: ATP luminescence (CellTiter-Glo), 18 h, stronger effect = lower value; note: % is set by controls: 0 for no effect and ±100 for the full control effect; nearly all actives have a fitted effect of over 50% in size
Procedure, shortened: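 After 18 h compound exposure at 37 C, parental HEK293 cells (2,000/well) are lysed with CellTiter-Glo and luminescence is read following 30 min at room temperature.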

Chain of Peroxisome proliferator-activated receptor alpha (Homo sapiens) (Q07869 whole entry, looked up): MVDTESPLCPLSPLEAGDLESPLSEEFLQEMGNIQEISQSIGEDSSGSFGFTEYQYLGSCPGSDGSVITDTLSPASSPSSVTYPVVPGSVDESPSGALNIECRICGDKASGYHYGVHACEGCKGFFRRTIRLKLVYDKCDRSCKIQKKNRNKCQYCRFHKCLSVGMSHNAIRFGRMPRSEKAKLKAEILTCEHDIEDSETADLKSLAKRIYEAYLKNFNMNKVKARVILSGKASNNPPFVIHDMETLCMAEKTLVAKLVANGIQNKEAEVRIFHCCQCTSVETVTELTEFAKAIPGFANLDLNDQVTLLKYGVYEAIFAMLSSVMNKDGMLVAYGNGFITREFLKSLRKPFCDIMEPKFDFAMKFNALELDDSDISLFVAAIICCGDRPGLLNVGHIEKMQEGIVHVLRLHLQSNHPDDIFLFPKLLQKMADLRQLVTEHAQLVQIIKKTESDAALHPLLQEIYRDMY
Chain of Tumor necrosis factor (Homo sapiens) (P01375 whole entry, looked up): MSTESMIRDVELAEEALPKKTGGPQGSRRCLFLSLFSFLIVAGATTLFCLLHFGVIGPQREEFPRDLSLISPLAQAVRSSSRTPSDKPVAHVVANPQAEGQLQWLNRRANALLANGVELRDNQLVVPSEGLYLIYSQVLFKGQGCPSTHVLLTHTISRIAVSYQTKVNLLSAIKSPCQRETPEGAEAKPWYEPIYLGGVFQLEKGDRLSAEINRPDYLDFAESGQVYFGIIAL
Chain of Nuclear receptor ROR-gamma (Homo sapiens) (P51449 whole entry, looked up): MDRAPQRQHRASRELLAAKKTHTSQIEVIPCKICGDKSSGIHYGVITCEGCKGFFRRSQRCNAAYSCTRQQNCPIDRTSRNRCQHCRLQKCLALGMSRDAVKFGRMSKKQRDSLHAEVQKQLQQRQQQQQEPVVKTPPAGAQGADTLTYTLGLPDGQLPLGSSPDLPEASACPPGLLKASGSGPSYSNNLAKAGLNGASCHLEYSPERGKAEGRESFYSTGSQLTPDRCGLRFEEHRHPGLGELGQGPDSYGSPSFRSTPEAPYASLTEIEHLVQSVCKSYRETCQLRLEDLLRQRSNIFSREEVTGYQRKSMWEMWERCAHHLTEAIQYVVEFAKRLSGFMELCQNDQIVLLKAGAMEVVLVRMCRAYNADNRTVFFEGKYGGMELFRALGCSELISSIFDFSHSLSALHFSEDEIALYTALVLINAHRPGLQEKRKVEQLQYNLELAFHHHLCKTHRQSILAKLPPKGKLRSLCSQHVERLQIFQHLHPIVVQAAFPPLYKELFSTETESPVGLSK
T1 sequence (P35557 whole entry, looked up): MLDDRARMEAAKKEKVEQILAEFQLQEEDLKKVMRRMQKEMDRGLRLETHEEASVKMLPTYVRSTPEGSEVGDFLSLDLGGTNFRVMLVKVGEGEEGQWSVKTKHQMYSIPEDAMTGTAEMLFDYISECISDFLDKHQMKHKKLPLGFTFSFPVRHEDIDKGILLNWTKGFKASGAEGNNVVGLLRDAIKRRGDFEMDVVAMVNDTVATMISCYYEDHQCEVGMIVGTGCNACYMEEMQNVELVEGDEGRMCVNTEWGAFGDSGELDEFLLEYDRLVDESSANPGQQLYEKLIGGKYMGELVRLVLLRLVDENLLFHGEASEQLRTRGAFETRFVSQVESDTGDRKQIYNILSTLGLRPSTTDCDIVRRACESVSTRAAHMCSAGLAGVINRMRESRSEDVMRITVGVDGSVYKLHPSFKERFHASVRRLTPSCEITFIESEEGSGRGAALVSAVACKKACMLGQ
T1 sequence (Q14397 whole entry, looked up): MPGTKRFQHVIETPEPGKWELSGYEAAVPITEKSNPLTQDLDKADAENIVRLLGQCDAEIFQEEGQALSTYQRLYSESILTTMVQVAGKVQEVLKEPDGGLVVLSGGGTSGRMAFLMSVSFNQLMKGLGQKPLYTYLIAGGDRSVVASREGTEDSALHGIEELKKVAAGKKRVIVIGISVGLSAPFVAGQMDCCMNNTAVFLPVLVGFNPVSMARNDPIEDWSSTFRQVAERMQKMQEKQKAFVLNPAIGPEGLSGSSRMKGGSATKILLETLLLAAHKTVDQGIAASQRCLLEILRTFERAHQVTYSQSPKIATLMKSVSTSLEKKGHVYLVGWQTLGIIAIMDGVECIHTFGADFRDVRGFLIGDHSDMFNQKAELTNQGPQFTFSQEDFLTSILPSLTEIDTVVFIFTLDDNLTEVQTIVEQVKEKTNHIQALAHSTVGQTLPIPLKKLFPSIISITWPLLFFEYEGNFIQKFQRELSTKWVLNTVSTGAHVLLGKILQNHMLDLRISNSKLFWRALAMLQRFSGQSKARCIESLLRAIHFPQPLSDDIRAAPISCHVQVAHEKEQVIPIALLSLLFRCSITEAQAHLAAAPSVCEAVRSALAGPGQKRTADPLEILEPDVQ
Chain of Tyrosine-protein kinase Yes (Homo sapiens) (P07947 whole entry, looked up): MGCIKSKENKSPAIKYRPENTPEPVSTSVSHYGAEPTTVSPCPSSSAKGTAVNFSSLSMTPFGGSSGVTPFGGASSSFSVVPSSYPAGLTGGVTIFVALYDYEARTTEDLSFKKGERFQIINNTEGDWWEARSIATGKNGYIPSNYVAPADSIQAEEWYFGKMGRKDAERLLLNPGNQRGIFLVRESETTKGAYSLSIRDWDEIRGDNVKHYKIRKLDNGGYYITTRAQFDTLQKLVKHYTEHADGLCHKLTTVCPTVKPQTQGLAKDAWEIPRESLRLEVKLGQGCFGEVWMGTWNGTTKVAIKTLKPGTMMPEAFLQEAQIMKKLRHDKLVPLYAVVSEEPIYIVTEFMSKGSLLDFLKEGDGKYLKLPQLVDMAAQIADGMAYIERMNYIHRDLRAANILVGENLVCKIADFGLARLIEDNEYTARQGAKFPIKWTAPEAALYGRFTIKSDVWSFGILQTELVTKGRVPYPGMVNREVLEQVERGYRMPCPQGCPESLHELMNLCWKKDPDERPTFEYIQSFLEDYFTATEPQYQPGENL

COc1cccc2c1C(=O)c1c(O)c3c(c(O)c1C2=O)C[C@@](O)(C(C)=O)C[C@@H]3O[C@H]1C[C@H](N)[C@H](O)[C@H](C)O1
active: Potency [1] 5.96 µM | Potency [3] 18.8 µM | Potency [4] 13.3 µM | Potency [5] 6.31 µM
inactive: max response [2] -9.3% | outcome [6]

COc1cc2c(cc1O)CC[C@@H]1[C@@H]2CC[C@]2(C)[C@@H](O)CC[C@@H]12
93.9% and 38.4%: remaining proliferation (% of control), lower = more inhibition [15]
inactive: outcome [7] | outcome [8] | outcome [9] | outcome [10] | outcome [11] | outcome [12] | max response [5] -20.1% and 26.1%
83.5%: parasite growth, % of DMSO control [16]
93.6% and 83.5%: activity, percent of control [14]
90.1% and 79.2%: remaining parasite growth % (stronger effect = lower value) [13]

O=C1OC(c2ccc(O)cc2)(c2ccc(O)cc2)c2ccccc21
active: Potency [3] 66.8 µM
inactive: outcome [17] | max response [2] -2.04% and -2.85% | Potency [18] | Potency [4] | max response [19] 4.44% and -20.6% | max response [5] 7.07% | max response [20] -1.91% and -6.06% | outcome [6]

Oc1ccc(Cl)cc1Sc1cc(Cl)ccc1O
inactive: outcome [17] | max response [2] 18% | Potency [4] | max response [5] 6.07% | outcome [6]

CC(C)(C)CC(C)(C)c1ccc(OCCOCC[N+](C)(C)Cc2ccccc2)cc1
inactive: Potency [1] | outcome [17] | max response [2] -0.283% and 4.47% | Potency [4]
active: Potency [5] 8.91 µM

C=C(CC)C(=O)c1ccc(OCC(=O)O)c(Cl)c1Cl
inactive: outcome [17] | max response [2] -4.86% | Potency [4] | max response [19] 6.68% | max response [20] -7.15% | outcome [6]
active: Potency [3] 37.6 µM

O=c1ccc2ccccc2o1
inactive: outcome [17] | max response [2] -5.67% and -0.649% and -3.56% | Potency [3] | Potency [18] | Potency [4] | max response [19] 0.83% and -14.1% and -0.794% | max response [5] 15.4% | max response [20] 8.9% and -9.16% and -5.08% | outcome [6]

O=C(O)CCCCC(=O)O
inactive: outcome [17] | max response [2] -5.15% | Potency [18] | Potency [4] | max response [19] 6.35% | max response [5] -5.63% | max response [20] 0.134% | outcome [6]

CC(=O)Oc1ccc(C(c2ccc(OC(C)=O)cc2)c2ccccn2)cc1
inactive: Potency [1] | outcome [17] | max response [2] -4.57% | Potency [3] | Potency [18] | Potency [4] | max response [19] 4.78% | max response [5] 7.87% | max response [20] -9.96%

C=CCc1ccc(O)c(OC)c1
inactive: outcome [17] | max response [2] -0.867% and -4.24% | Potency [3] | Potency [18] | Potency [4] | max response [19] -2.21% and -7.34% | max response [5] 4.9% | max response [20] -4.89% and -5.68% | outcome [6]

Cc1cc(=O)n(-c2ccccc2)n1C
inactive: max response [2] 0.347% | Potency [18] | max response [19] -4.23% | max response [5] 18.5% | max response [20] -2.36% | outcome [6]

Oc1c(Cl)cc(Cl)cc1Sc1cc(Cl)cc(Cl)c1O
inactive: outcome [17] | Potency [18] | Potency [4] | max response [5] 20.1% | outcome [6]
active: Potency [1] 13.3 µM | Potency [2] 28.2 µM and 25.1 µM | Potency [3] 4.73 µM

COC1=CC(=O)C[C@@H](C)[C@]12Oc1c(Cl)c(OC)cc(OC)c1C2=O
inactive: Potency [1] | max response [2] 2.03% | Potency [18] | Potency [4] | max response [19] 2.34% | max response [5] 1.7% | max response [20] -14.5% | outcome [6]

COc1cccc2c1C(=O)c1c(O)c3c(c(O)c1C2=O)C[C@@](O)(C(=O)CO)C[C@@H]3O[C@H]1C[C@H](N)[C@H](O)[C@H](C)O1
-2.65%: activity, percent of control [14]
-0.62%: remaining proliferation (% of control), lower = more inhibition [15]
active: Potency [1] 2.66 µM | Potency [4] 23.7 µM | Potency [5] 526 nM and 2.82 µM
inactive: max response [2] -6.93% and -6.66% | outcome [7] | outcome [8] | Potency [18] | max response [5] -8.37% | outcome [6]
-4.76%: remaining parasite growth % (stronger effect = lower value) [13]

Oc1c(I)cc(Cl)c2cccnc12
inactive: outcome [17] | max response [2] 1.34% | max response [19] -8.01%
active: Potency [3] 23.7 µM | Potency [18] 5.96 µM | Potency [5] 7.94 µM

CC(=O)O[C@]1(C(C)=O)CC[C@H]2[C@@H]3C[C@H](C)C4=CC(=O)CC[C@]4(C)[C@H]3CC[C@@]21C
inactive: outcome [17] | max response [2] 0.549% and -0.24% | Potency [18] | Potency [4] | max response [19] -14.4% and -14.9% | outcome [6]
active: Potency [3] 16.8 µM
